# In PubChem BioAssay AID1851 (National Center for Advancing Translational Sciences (NCATS), 2009):
# Several values for one entry are separate records, joined by “and”; a condition that tells them apart may be missing. Equal values may be shown once. Out of some 16,000 compounds screened, about 5,700 (36%) were called active. Not shown: some 24% with an inconclusive outcome. The call rests on the fitted dose curve; in most records, active means well fitted curve in the direction sought with a large enough effect; inconclusive means small, poorly fitted or top-dose-only effect, or effect the other way; inactive means no such curve, though single readings can be large or run the other way. The list shows a part of the results.
# Target: Cytochrome P450 1A2 (Homo sapiens) (UniProt P05177)
# Sequence (P05177 whole entry, looked up): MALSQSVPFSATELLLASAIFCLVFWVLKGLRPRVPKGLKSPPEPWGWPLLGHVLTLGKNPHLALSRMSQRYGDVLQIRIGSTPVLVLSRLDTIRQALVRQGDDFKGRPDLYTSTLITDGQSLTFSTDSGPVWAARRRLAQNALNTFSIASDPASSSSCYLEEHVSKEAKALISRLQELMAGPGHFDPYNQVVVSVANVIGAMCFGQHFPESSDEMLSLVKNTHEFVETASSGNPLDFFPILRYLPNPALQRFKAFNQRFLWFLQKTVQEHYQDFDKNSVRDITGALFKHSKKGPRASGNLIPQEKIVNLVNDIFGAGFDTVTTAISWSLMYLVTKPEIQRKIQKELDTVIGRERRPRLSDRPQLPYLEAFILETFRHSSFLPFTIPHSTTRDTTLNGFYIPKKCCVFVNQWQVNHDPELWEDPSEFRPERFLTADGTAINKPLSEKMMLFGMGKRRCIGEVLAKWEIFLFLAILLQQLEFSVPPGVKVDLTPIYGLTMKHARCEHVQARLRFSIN
# Experiment: Cytochrome panel assay with activity outcomes
# Settings: recombinant CYP, pro-luciferin dealkylation, luminescence, p450-cyp1a2; series mostly up to 57.1 µM
# On the % scale 0 is the no-effect control and ±100 the full control effect.
SMILES,"activity, negative = inhibition",AC50
O=C(O)c1ccc(C(=O)O)c(C(=O)O)c1.[NH-][C@@H]1CCCC[C@@H]1[NH-].[Pt],-19% [at 11.4 µM] (inactive),
Cc1ccc(NC2c3ncccc3C(=O)N2Cc2ccc(F)cc2)cc1 (stereo unspecified),,11.2 µM (active)
Cc1cccc(N(CC(=O)N2CCOCC2)S(C)(=O)=O)c1,,inactive
COc1cccc2cc(NC(=O)C3CCCCC3)c(=O)oc12,,1.26 µM (active)
Cc1c(OCC(F)(F)F)ccnc1CSc1nc2ccccc2[nH]1,,3.55 µM (active)
C/C(CCN1CCc2nc(-c3ccccc3)c(-c3ccccc3)cc2C1)=N\OC[C@@H](O)COCc1ccco1,-6.41% [at 11.4 µM] (inactive),
Cc1ccc(S(=O)(=O)N2CCOCC2)cc1NC(=O)COC(=O)CCC(=O)c1cccs1,,inactive
CN1CCCC1CCNC1C2CC3CC(C2)CC1C3 (stereo unspecified),,inactive
C/C(=N\NC(=S)Nc1ccc(F)cc1)C1CC1,,1.78 µM (active)
CCCCCCCCCCCCCCCC(=O)NC[C@@H](COP(=O)([O-])OCC[N+](C)(C)C)OCC,,inactive
Cc1ccc(SCc2nnc(NC(=O)c3ccccc3)s2)cc1,,inactive
COc1ccc(-n2c(=O)c(-c3cccs3)nc3cncnc32)cc1,,10 µM (active)
C[C@H]1CCCC2(CC[N+](C)(CCC[N+](C)(C)C)CC2)C1 (stereo partly specified),-9.21% [at 11.4 µM] (inactive),
c1ccc(C[C@@H](Nc2cccnc2)c2ccccc2)cc1,,0.2 µM (active)
CC(=O)Nc1ccc(S(=O)(=O)N2CCC(N(C)CCC(C)C)CC2)cc1,,inactive
CN(C)c1ncc2nc(CCc3ccccc3)c(=O)n(CCC#N)c2n1,,2 µM (active)
CC(=O)N[C@@H](c1ccccc1)[C@]1(C)C[C@H]1[C@@H](C)C(=O)Nc1ccc2ccccc2c1,,12.6 µM (active)
C/C(CCN1CCCc2nc(C)c(C)cc21)=N\OC[C@@H](O)[C@@H]1O[C@@H]2OC(C)(C)O[C@@H]2[C@H]1O,1.1% [at 11.4 µM] (inactive),
CC1=C(CC(=O)O)c2cc(F)ccc2/C1=C\c1ccc(S(C)=O)cc1 (stereo unspecified),,3.98 µM (active) and 12.6 µM (active)
COc1ccc2nc(N)sc2c1,,12.6 µM (active)
O=C(c1ccc(Oc2ccc(C(F)(F)F)cn2)cc1)N1CCN(c2ccccc2)CC1,,inactive

SMILES,"activity, negative = inhibition",AC50
CCC(=O)n1nc(-c2ccc(OC)cc2)nc1N,,2 µM (active)
CC(C)(C)COS(=O)OCC(C)(C)C,-15.5% [at 11.4 µM] (inactive),
CC(C)Cc1ccc([C@H](C)C(=O)O)cc1,,inactive
Cn1c(=O)n(C)c2cc([N+](=O)[O-])c(N3CCN(C(=O)c4ccccc4Cl)CC3)cc21,,inactive
N#C/C(=C\c1ccc(O)c(O)c1)C(N)=O,,39.8 µM (active)
CCOC(=O)c1cnc2c(cnn2CC)c1NN=C(C)C,,501 nM (active) and 126 nM (active)
Oc1cc(O)c2c(c1)O[C@@H](c1ccc(O)c(O)c1)[C@H](O[C@@]1(c3cc(O)c(O)c(O)c3)Oc3cc(O)cc(O)c3[C@H](O)[C@@H]1O)C2,-13.3% [at 11.4 µM] (inactive),
C[C@H]1COC(=O)[C@H](Cc2ccccc2)NC(=O)[C@@H](C)COC(=O)[C@H](Cc2ccccc2)NC1=O,9.1% [at 11.4 µM] (inactive),
Nc1ncc(-c2ccccc2)n1CC1CCCO1 (stereo unspecified),,15.8 µM (active)
CNC(=O)NC(=S)NC(=O)c1ccc(OC)cc1,,10 µM (active)
CC(=O)OC[C@@H]1O[C@H](C/C=N\O[C@@H]2O[C@H](COC(C)=O)[C@@H](OC(C)=O)[C@H](OC(C)=O)[C@H]2OC(C)=O)C=C[C@@H]1OC(C)=O,-3.65% [at 11.4 µM] (inactive),
CCCc1nnc(NC(=O)c2cccs2)s1,,0.631 µM (active)
CN(C)c1ncc2nc(-c3cc(F)cc(F)c3)c(=O)n(CCc3ccccc3)c2n1,,inactive
O=C(CSc1ccccn1)Nc1nc2ccc(Br)cc2s1,,2.51 µM (active)
COc1cccc(-c2nccc(NCc3cnc(C)cn3)n2)c1,,0.501 µM (active)
CCCCn1c(SCC(=O)N2CCCC2)nc2c1c(=O)n(C)c(=O)n2C,,inactive
CCCCCn1c(SCc2ccncc2)nc2cc(C(=O)NCc3ccco3)ccc2c1=O,,4.47 µM (active)
CCCCc1nc(SCC(=O)Nc2ncccn2)n[nH]1,,inactive
CCc1ccc(C(=O)CN(C#N)c2nc(C)cc(C)n2)cc1,,15.8 µM (active)
CC(C)CN1CCC2(CC1)CCN(C(=O)c1cnccn1)CC2,,inactive
COc1cc(NC(=O)COC(=O)c2nc3nc(C)cc(C)n3n2)cc(OC)c1,,14.1 µM (active)

SMILES,"activity, negative = inhibition",AC50
Oc1cccc2ccc(SSc3ccc4cccc(O)c4n3)nc12,,3.16 µM (active)
COc1ccccc1CNc1ccnc(-c2ccc(C(=O)N(C)C)cc2)n1,,12.6 µM (active)
C[C@@H](CN(C)C)CN1c2ccccc2CCc2ccccc21,,inactive
Cc1ccccc1CN1CCN(CC(=O)NCCCN2CCN(c3ccc(F)cc3)CC2)C1=O,,inactive
CSc1nnc(-c2ccc(Cl)cc2Cl)o1,,2.51 µM (active)
O=c1n(-c2ccccc2)c(=O)n2n1CC[C@H]1/C(=N\OC[C@@H](O)COCc3ccco3)[C@H]3O[C@@H]3[C@@H](O)[C@@H]12,-3.26% [at 11.4 µM] (inactive) and -7.74% [at 11.4 µM] (inactive),
Cc1nn(CC(=O)NCc2ccccc2)c(C)c1[N+](=O)[O-],,inactive
CC(C)CC(=O)N[C@H](C(=O)N[C@H](C(=O)N[C@@H](CC(C)C)[C@H](O)CC(=O)N[C@@H](C)C(=O)N[C@@H](CC(C)C)[C@H](O)CC(=O)O)C(C)C)C(C)C,1.07% [at 25.6 µM] (inactive),
CCOc1ccc(C(=O)Nc2ccc(Cl)cn2)cc1Cl,,1.26 µM (active)
Cc1cc(C)n2nc(SCc3cc(=O)oc4ccc5ccccc5c34)nc2n1,,5.62 µM (active)
Nc1nc2c(ncn2COC(CO)CO)c(=O)[nH]1,,inactive
O=C(NCCc1cccs1)C1CC(c2c(Cl)cccc2Cl)=NO1 (stereo unspecified),,0.501 µM (active)
C/C(O)=C\c1nc2ccccc2oc1=O,,inactive
CNC(=O)[C@@H]1O[C@@H](n2cnc3c(NCc4cccc(I)c4)ncnc32)[C@H](O)[C@@H]1O,,inactive
CC(C)NC(=O)N1CC2(CCN(S(=O)(=O)c3ccccc3)CC2)C1,,inactive
COc1cccc(C(=O)NNC2=CC(=O)CC(C)(C)C2)c1,,inactive
Cn1c[n+](C)cc1/C=N/O,,inactive
Cc1ccc(NC(=O)c2cc(N3C(=O)C4CC=CCC4C3=O)ccc2N2CCOCC2)cc1Cl (stereo unspecified),,6.31 µM (active)
COc1cnc(SCc2ccc(Cl)cc2)nc1Cl,,12.6 µM (active)
